# Results published in PubChem BioAssay (NCI).
# About 83,000 compounds went through this panel and 20% of them were active in at least one assay; those are over-represented in the sample as a whole.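 Single-dose data. Exposure time 48 hours. Values below 10 considered active.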 A number with no mark means an inactive call. Active and inactive are the calls of the source.
# Tested on: HL-60(TB) leukemia
# Assay: NCI-60 one-dose screen, 48 h (100 = growth as untreated, 0 = no growth, -100 = all killed)
# Conditions: 10 µM unless noted
row,SMILES,growth
1,NCCOCCOc1ccccc1,108%
2,O=C1CCCCN1CCCCC#Cc1cccc(C#Cc2cccnc2)c1,-23.2% (active)
3,O=S(=O)(O)c1ccc(N=NSc2ccc3ccccc3c2)cc1,98.8%
4,COc1ccc(CCc2nc3cc(-c4c(C)noc4C)ccc3n2CCN2CCOCC2)cc1,5.97% (active)
5,COc1cccc(/C=C2/C(=O)N(Cc3ccco3)SC2=S)c1OC,94.5%
6,O=C(/C=C/c1ccc([N+](=O)[O-])cc1)c1cccc(Nc2nc(Nc3ccccc3)nc(Nc3ccccc3)n2)c1,85.1%
7,Nc1c(C(=O)Nc2cccc(Cl)c2)sc2nc3c(cc12)CCCC3,78.8%
8,CN1CCN(Cc2ccc(NC(=O)c3[nH]ncc3Nc3ncnc4sc5c(c34)CCCC5)cc2)CC1,-67.4% (active)
9,Nc1cc2c(cc1Cl)-c1ccc(Cl)cc1C2=O,75.7%
10,CCN(CC)CCNC(=O)c1ccc(-c2nc3ccc4[nH]ncc4c3c3c2CCCC3)cc1,67.9%
11,COC(=O)[C@H](C)NC(=O)[C@@H](OC)[C@@H]1Cc2cc3cc(OC4CC(OC5CC(O)C(O)C(C)O5)C(O)C(C)O4)c(C)c(O)c3c(O)c2C(=O)[C@H]1OC1CC(OC2CC(OC3CC(C)(O)C(O)C(C)O3)C(O)C(C)O2)C(O)C(C)O1 (stereo not given in full),20.8%
12,COC(=O)CC1=C(C)/C(=C/c2[nH]c(-c3ccc[nH]3)cc2OC)N=C1C,-29.2% (active)
13,Cc1ccc(S(=O)(=O)N2CCC(=O)c3ccccc32)cc1,60.3%
14,OCC(CO)(CCl)CCl,96.3%
15,Cc1cc(C)nc(SCC(=O)Nc2cccc(N=Cc3ccccc3O)c2)n1,96.6%
16,O=C1C2C(C(=O)N1CC[Se][Se]CCN1C(=O)C3C(C1=O)[C@H]1C=C[C@@H]3C1)[C@H]1C=C[C@@H]2C1 (stereo not given in full),-54.7% (active)
17,CC(C)(C)n1cc(-c2ccnc(NCCCNS(=O)(=O)c3cccc(F)c3)c2)c(-c2cccc(O)c2)n1,35.4%
18,CC1(C)NC2=C(C(Nc3cccnc3)N1)C(c1ccc([N+](=O)[O-])cc1)C(C(=O)c1ccc(N=[N+]=[N-])cc1)O2 (stereo not given),104%
19,Nc1ccccc1NC(=O)c1ccc(CN2CCC/C(=C\c3ccccn3)C2=O)cc1,-18% (active)
20,Brc1ccc2[nH]cc(-c3cncn3CCc3ccccc3)c2c1,39.3%

row,SMILES,growth
1,Cc1ccccc1COc1ccc(-c2ccnn2-c2ccc(Cl)cc2)cc1,13.3%
2,N=c1ccc2nc3ccc(N)cc3sc-2c1,0.816% (active)
3,CC(=Nc1ccccc1)C1=C(O)C(Cc2cccc(F)c2)NC1=O (stereo not given),-15.2% (active)
4,COc1ccc(CCN2COc3c([C@@H](C)CCC=C(C)C)ccc(C)c3C2)cc1OC,29.1%
5,C/C(=N\Nc1ccc([N+](=O)[O-])cn1)c1ccc(N)cc1,-30.8% (active)
6,Cc1ccc(S(=O)(=O)O)c(C)c1,100%
7,C#C[C@@]1(O)[C@@H](CO)O[C@@H](n2cc(Br)c3c(Cl)ccnc32)[C@@H]1O,-46.5% (active)
8,COc1ccc(-c2cc(-c3cc(OC)c(OC)c(OC)c3)c(C#N)c(=O)n2CCCCC(=O)O)cc1,103%
9,O=C1CCc2c(sc3[nH]c(=S)n(Cc4ccc(Cl)cc4)c(=O)c23)C1,-5.26% (active)
10,CCn1c(SCC(=O)N/N=C(\C)c2ccc(Cl)cc2)nc2c1c(=O)n(C)c(=O)n2C,101%
11,COc1cc(/C=C/C(=O)N2CCN(C(=O)c3cc(OC)c(OC)c(OC)c3)CC2)ccc1OCCCOc1cc2c(cc1OC)C(=O)N1CCC[C@H]1C=N2,-28% (active)
12,COc1cccc(CNc2cccc3cn[nH]c23)c1O,144%
13,O=C1NC(=O)/C(=C/c2c(-c3ccccc3)nc3sc(COc4ccccc4)nn23)S1,91.1%
14,Cc1ccc2oc(=O)cc(-c3sc(N4CCCCC4)nc3-c3ccccc3)c2c1,95%
15,COc1cc(/C=C2\CCCC3=C2N=C2SC=NN2C3c2cc(OC)c(OC)c(OC)c2)cc(OC)c1OC (stereo not given),-1.19% (active)
16,CC(=C(c1ccc(OCCN2CCCCC2)cc1)c1ccc(OCCN2CCCCC2)cc1)c1ccc(Cl)cc1,-62% (active)
17,O=C(O)COc1ccc(-c2cssc2=S)cc1,101%
18,COc1ccc(/C=N/OCC(O)CN2CCC(O)CC2)cc1OC1CCCC1 (stereo not given),100%
19,Cc1cc(C)c2c(c1)N(C)c1ncnc(-n3c(C)nc4cc(C)ccc43)c1CC2C (stereo not given),1.64% (active)
20,O=C(CCl)N1c2cccc3cccc(c23)N(C(=O)CCl)C1c1cn(-c2ccccc2)nc1-c1cccc([N+](=O)[O-])c1,27.7%
